Source: PubChem BioAssay (several laboratories)
Rows were chosen to be rich in hits. Some 1.1% of all compounds tested hit in one or more screens of this group.
A1 inh = inhibitors of the anti-apoptotic protein A1, read as caspase activation; MEF A1-2A-BIM cells, Caspase-Glo 3/7 luminescence, 3 h; percent of clofoctol response, vehicle zero; caspase activation, % (concentration not given with the values); 0.066% of 330,000 active;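 active = over half of replicate activation scores above 10%, or exactly half above 10 with the replicate mean above 10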
A3A deaminase = blocks human APOBEC3A ssDNA deamination; P31941; recombinant A3A, FAM/TAMRA ssDNA deamination fluorescence; inhibition, % at 20 µM; 0.41% of 330,000 active; AID 493011;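 active = at least 40% inhibition at 20 µM here, with at most 30% in a related deaminase screen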
Target sequence (P31941 whole entry, looked up): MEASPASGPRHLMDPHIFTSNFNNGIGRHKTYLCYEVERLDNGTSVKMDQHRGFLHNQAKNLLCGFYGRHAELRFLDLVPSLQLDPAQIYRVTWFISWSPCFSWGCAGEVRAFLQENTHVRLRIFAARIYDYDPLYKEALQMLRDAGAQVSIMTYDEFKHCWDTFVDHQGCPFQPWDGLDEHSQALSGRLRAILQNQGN
MIN6 prolif = MIN6 beta-cell proliferation induction; MIN6 cells proliferation, ATPlite luminescence, 48 h; cells starved in 0.2% serum; 100% = growth in 10% serum; proliferation, % at 10 µM; 0.29% of 330,000 active; AID 2380;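 active = compounds whose signal lies at least 3.5 SD above the mean of all wells on their plate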
A3G deaminase = APOBEC3G (human) deaminase inhibition; inhibition, % at 20 µM; recombinant A3G, ssDNA deamination FAM/TAMRA fluorescence; 0.28% of 330,000 active; Q9HC16;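 active = inhibition of at least 40% at 20 µM, with no more than 30% in the related APOBEC3A deaminase screen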
Target sequence (Q9HC16 whole entry, looked up): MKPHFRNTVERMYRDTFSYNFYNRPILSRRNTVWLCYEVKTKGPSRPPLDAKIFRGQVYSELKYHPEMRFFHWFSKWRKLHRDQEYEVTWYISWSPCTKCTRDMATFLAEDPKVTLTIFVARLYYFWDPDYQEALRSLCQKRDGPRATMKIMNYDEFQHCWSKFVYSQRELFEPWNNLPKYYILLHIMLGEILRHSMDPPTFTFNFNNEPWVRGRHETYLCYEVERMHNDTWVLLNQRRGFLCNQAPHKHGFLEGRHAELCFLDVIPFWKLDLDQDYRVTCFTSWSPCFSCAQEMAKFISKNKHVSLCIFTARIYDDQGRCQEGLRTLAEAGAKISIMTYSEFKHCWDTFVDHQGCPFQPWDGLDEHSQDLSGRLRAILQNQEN
APOBEC3G confirm = APOBEC3G (human) deaminase inhibition, confirmed. AID 493152. 72% of 890 active. shares compounds with A3G deaminase. recombinant A3G ssDNA deaminase, UDG/FAM-TAMRA fluorescence. inhibition, % at 20 µM;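 active = inhibition reaching a set limit in any replicate at 20 µM, the limit being 80% of the first screen's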
UDG ctr A3G = inhibits E. coli UDG, flagging false APOBEC3G inhibitors. shares compounds with A3G deaminase. UDG counterscreen, FAM/TAMRA oligo fluorescence. inhibition, % at 20 µM. 710 tested, under 10 active;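 active = compounds giving 40% or more inhibition at 20 µM in any one of the three replicates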;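 also: inhibitors lower the FAM signal released by uracil excision and alkaline cleavage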
Of the large screens only hits and unclear results are named; the others gave an inactive call (follow-up assays come after a bar, where shown).

Cc1cc(=O)n(Cc2ccccc2)c(O)c1C#N	none
CC(=O)N/C(=C/c1ccccc1)C(=O)NC(Cc1ccccc1)C(=O)O (stereo not drawn)	A3G deaminase 43 | APOBEC3G confirm inactive
COC(=O)c1sc(NC(=O)c2cc(-c3ccccc3)nc3ccccc23)c(C#N)c1C	A3G deaminase 64 | APOBEC3G confirm 58 | UDG ctr A3G inactive
CC1CCC2(CC1)NC(=S)N(c1ccccc1)N2 (stereo not drawn)	A3G deaminase 61 | APOBEC3G confirm 23 | UDG ctr A3G inactive
Cc1cc(C)c2c(=O)n(CC(=O)Nc3cccc(F)c3)sc2n1	A3G deaminase 76 | APOBEC3G confirm 84 | UDG ctr A3G inactive
CC(Oc1ccccc1)C(=O)N=C1SC2CS(=O)(=O)CC2N1CCc1ccccc1 (stereo not drawn)	none
CC1=C(C(=O)OCc2ccccc2)N2C(=O)[C@@H](NC(=O)COc3ccccc3)[C@H]2SC1	none
CCn1c(-c2cc3c(C(F)(F)F)nn(C)c3s2)n[nH]c1=S	A3G deaminase 41 | APOBEC3G confirm 63 | UDG ctr A3G inactive
C=C(C)C(=O)Nc1cccc(C2=NOC3(C2)C[C@H](C(N)=O)N(C(=O)CC)C3)c1 (stereo partly drawn)	A3G deaminase 88 | APOBEC3G confirm 92
CCOc1ccc(NC(=O)CN(C)C(=O)c2cn(-c3ccccc3)nc2-c2cccs2)cc1OCC	none
Cc1ccc(CNC(=O)C2CCCN(S(=O)(=O)c3ccc(F)cc3)C2)cc1 (stereo not drawn)	none
Cc1cccc(N2CCN(C(=S)c3ccc([N+](=O)[O-])cc3)CC2)c1	A3G deaminase 55 | APOBEC3G confirm 44 | UDG ctr A3G inactive
O=C(NNC(=O)c1c(O)c2ccccc2[nH]c1=O)c1ccccc1Br	none
S=c1[nH]nc(-c2cccs2)n1C1CCCCC1	A3G deaminase 45 | APOBEC3G confirm 83 | UDG ctr A3G inactive
O=C(NNC(=O)c1nn(-c2ccc(F)cc2)ccc1=O)c1ccccc1Cl	none
CCCCn1c(-c2ccco2)n[nH]c1=S	A3G deaminase 63 | APOBEC3G confirm 66 | UDG ctr A3G inactive
S=c1nc(-c2ccco2)[nH][nH]1	A3G deaminase 81 | APOBEC3G confirm 94 | UDG ctr A3G inactive
CCn1c(=O)[nH]c2cc(Cl)c(Cl)cc21	none
COc1ccc(-c2[nH]ncc2-c2ccc(Cl)cc2)c(O)c1	none
Cc1ccc(-n2c(N)c(C(N)=O)sc2=S)cc1	A3G deaminase 58 | APOBEC3G confirm 58 | UDG ctr A3G inactive
CC(C)C(C(=O)Nc1nccs1)c1ccccc1 (stereo not drawn)	A3G deaminase 48 | APOBEC3G confirm inactive
COCCN(C(=O)COC(=O)Cc1ccc(Cl)cc1Cl)c1c(N)n(Cc2ccccc2)c(=O)[nH]c1=O	A3G deaminase 43 | APOBEC3G confirm inactive
C/C(=N\NC(=O)c1ccc(O)cc1)c1ccc(NC(=O)Cc2ccccc2)cc1	none
CCN(CC)S(=O)(=O)c1cccc(-c2nnc(SCCOc3ccccc3)o2)c1	none
COc1cccc(/C=N/NC(=O)c2ccc(N3CCCC3=O)cc2)c1	none
O=C(CSc1ccc(-c2ccccn2)nn1)N1CCc2ccccc21	none
CCOCCCn1c(-c2ccc(Cl)cc2)n[nH]c1=S	A3G deaminase 53 | APOBEC3G confirm 62 | UDG ctr A3G inactive
O=C(Nc1ccc(Cl)cc1C(=O)NCCN1CCOCC1)c1ccc(Cl)cc1Cl	none
O=S(=O)(NN1CCOCC1)c1ccc(Br)cc1	none
O=C(CCNC(=O)c1ccc([N+](=O)[O-])cc1)NCCc1ccc(Cl)cc1	none
O=C(COC(=O)c1cccs1)Nc1ccccc1C(F)(F)F	none
O=S(=O)(c1ccc(=S)[nH]c1)N1CCOCC1	A3G deaminase 44 | APOBEC3G confirm 73 | UDG ctr A3G inactive
COc1ccc2nc(C)cc(SCC(=O)N/N=C/c3ccco3)c2c1	none
O=[N+]([O-])c1c(Nc2ccccn2)cc(Cl)c2nonc12	A3G deaminase 45 | APOBEC3G confirm 60
CC1(C)Cc2ccccc2-c2n[nH]c(=S)n21	A3G deaminase 56 | APOBEC3G confirm 90 | UDG ctr A3G inactive
COc1ccccc1NS(=O)(=O)c1ccc(O)cc1	A3G deaminase 81 | APOBEC3G confirm inactive
CCCOc1ccc(C(=O)NNC(=S)NC(=O)CC)cc1	A3G deaminase 48 | APOBEC3G confirm inactive | UDG ctr A3G inactive
CN(Cc1ccccc1)S(=O)(=O)c1ccc(Cl)c(C(=O)NCCCN2CCOCC2)c1	none
O=[N+]([O-])c1ccc2c(c1)[nH]c(=S)n2-c1ccccc1	A3G deaminase 41 | APOBEC3G confirm 54 | UDG ctr A3G inactive
COc1ccc(OCc2nnc(SCC(=O)Nc3ccccc3F)o2)cc1	none
O=C(NC1=C(Nc2ccc(Cl)cc2)C(=O)c2ccccc2C1=O)c1ccccc1	none
COc1ccccc1/C=C/C=N/n1c(-c2ccncc2)n[nH]c1=S	A3G deaminase 47 | APOBEC3G confirm 80 | UDG ctr A3G inactive
COCC(=O)N1CCC(Oc2ccc(C(=O)N(C)C3CCCCC3)cc2)CC1	none
COc1ccc(C(CNC(=O)c2ccc3c(c2)OCCO3)N(C)C)cc1 (stereo not drawn)	none
O=c1c2ccccc2cnn1Cc1n[nH]c(=S)n1-c1ccc(Cl)cc1	A3G deaminase 42 | APOBEC3G confirm 77 | UDG ctr A3G inactive
CC(=O)Nc1ccc(/C=C(\C#N)S(=O)(=O)c2ccc(C)cc2)cc1	none
CC(C)Cn1c(-c2ccco2)n[nH]c1=S	A3G deaminase 46 | APOBEC3G confirm inactive
CSCCC(NC(=O)c1ccccc1Br)C(=O)NNC(=O)c1ccncc1 (stereo not drawn)	none
O=S(=O)(c1ccc(Nc2ccc3c(c2)OCO3)nc1)N1CCOCC1	A3G deaminase 44 | APOBEC3G confirm inactive
CCc1c(C)[nH]c2ccc(OC)cc2c1=S	A3G deaminase 44 (no result: A1 inh) | APOBEC3G confirm inactive | UDG ctr A3G inactive
CCOc1ccc(N2C(=O)CC(NC3CCN(C(=O)c4ccc(F)cc4)CC3)C2=O)cc1 (stereo not drawn)	none
